# Source: the supplement of paper PMC10849652
# The full data set covers some 7,900 targets. This sample favours those with a hit. About 0.6% of all pairs of compound and target were hits. A number with no mark means an inactive call.
# Compound: CC(C)C1=C2N=C(C=C(N2N=C1)NCC3=CC=CC=C3)NCCCCCCN
# Experiment: log2 fold change, soluble protein after heating vs DMSO (PISA); higher = thermal stabilisation; K562 cells, 10 uM, 30 min; active = over 0.2 and 3.5 SD of the protein, either way, in both replicates (recomputed)
# How it was run: (§1)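 K562 cells (2×10^6 cells/mL) were treated with 10 μM compound for 30 min, and aliquots were heated for 3 min over 48°C-58°C. Pooled aliquots were extracted in PBS with 0.5% NP-40 at 4°C, and the supernatant after 21,000xg for 90 min was measured by TMTpro 16plex LC-MS/MS with channel sums equalised. Reported thermal stability, relative to control samples and from duplicates, is a log2 fold change.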
# UniProt O75122, sequence (O75122 whole entry, looked up): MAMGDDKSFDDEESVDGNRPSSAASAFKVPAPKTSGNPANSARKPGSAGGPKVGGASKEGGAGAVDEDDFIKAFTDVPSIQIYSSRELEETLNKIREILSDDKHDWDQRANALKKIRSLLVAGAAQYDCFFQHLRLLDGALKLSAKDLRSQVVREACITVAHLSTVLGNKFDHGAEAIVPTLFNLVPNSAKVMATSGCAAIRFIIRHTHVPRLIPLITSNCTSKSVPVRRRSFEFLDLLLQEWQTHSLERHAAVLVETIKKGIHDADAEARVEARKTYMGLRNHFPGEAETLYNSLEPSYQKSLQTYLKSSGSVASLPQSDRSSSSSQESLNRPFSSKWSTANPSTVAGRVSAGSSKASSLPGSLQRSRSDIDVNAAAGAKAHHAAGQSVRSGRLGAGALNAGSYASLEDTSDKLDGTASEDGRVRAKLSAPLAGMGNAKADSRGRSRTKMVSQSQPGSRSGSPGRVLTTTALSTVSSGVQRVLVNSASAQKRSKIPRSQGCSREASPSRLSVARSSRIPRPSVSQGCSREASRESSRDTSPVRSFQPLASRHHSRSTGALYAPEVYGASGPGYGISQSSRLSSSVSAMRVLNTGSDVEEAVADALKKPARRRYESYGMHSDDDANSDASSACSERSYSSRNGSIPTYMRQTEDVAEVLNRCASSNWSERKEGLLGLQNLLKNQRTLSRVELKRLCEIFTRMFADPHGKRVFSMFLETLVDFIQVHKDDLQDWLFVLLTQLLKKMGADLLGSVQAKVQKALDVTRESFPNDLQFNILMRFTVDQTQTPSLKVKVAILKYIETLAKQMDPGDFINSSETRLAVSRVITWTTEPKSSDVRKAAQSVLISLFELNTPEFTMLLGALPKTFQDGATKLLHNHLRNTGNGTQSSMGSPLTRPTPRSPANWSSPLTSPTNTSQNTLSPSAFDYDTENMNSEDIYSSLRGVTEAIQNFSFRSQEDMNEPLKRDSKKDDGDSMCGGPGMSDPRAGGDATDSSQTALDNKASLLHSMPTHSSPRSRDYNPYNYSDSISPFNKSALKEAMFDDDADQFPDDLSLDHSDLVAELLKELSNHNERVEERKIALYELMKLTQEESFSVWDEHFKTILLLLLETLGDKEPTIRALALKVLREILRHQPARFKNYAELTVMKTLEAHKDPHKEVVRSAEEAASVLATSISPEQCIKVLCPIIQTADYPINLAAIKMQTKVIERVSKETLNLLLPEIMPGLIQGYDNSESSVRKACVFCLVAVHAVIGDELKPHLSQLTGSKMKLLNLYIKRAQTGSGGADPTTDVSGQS
# UniProt Q9UBY8, sequence (Q9UBY8 whole entry, looked up): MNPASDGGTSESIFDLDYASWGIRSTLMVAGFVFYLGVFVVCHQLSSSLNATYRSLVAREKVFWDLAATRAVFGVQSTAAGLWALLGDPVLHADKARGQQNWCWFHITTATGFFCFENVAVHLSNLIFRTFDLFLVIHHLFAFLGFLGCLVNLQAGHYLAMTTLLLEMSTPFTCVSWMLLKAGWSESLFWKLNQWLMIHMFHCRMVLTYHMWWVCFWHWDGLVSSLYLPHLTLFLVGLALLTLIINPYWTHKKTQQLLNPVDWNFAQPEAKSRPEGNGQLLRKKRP
# UniProt Q9BWU1, sequence (Q9BWU1 whole entry, looked up): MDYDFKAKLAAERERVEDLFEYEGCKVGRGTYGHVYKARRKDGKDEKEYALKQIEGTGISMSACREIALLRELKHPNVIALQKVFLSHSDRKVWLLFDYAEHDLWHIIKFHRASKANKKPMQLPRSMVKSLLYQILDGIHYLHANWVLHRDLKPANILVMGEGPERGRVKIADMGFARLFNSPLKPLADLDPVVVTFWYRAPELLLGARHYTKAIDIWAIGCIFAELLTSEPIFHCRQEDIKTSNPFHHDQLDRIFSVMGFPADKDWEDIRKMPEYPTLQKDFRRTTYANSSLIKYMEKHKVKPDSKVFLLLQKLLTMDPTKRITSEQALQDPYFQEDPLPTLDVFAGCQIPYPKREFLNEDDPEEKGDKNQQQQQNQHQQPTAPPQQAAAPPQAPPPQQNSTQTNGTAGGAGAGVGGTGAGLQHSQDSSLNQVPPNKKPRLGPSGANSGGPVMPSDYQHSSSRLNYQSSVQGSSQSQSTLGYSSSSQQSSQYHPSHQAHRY
# UniProt P51795, sequence (P51795 whole entry, looked up): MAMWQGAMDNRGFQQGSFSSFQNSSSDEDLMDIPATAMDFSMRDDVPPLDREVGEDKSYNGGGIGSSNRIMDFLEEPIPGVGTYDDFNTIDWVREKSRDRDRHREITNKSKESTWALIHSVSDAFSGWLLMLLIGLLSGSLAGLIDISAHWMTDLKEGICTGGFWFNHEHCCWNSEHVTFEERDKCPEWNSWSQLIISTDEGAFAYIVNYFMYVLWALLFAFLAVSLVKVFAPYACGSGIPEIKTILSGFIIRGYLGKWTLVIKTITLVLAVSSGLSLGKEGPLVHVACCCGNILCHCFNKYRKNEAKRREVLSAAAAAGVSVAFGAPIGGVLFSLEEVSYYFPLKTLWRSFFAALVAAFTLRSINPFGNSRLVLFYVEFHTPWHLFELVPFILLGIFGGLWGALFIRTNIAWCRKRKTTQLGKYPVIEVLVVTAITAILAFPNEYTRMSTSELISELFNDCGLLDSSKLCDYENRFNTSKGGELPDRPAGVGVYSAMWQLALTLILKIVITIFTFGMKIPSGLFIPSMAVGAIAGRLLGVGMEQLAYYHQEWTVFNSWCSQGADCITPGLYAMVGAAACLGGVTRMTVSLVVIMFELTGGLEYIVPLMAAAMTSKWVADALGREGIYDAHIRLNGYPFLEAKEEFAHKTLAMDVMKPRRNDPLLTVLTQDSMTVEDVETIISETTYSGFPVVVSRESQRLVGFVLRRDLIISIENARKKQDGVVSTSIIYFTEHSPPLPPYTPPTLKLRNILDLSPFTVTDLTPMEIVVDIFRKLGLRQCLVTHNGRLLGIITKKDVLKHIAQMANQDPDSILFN
# UniProt P30281, sequence (P30281 whole entry, looked up): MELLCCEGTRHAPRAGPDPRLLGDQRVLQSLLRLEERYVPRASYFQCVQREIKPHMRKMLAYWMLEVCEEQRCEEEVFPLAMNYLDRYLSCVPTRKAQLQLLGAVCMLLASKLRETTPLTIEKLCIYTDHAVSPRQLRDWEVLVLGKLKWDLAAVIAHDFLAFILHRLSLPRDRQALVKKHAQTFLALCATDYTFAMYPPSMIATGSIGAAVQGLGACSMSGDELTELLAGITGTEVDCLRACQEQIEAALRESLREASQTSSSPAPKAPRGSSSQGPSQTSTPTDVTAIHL
# UniProt Q8WUD6, sequence (Q8WUD6 whole entry, looked up): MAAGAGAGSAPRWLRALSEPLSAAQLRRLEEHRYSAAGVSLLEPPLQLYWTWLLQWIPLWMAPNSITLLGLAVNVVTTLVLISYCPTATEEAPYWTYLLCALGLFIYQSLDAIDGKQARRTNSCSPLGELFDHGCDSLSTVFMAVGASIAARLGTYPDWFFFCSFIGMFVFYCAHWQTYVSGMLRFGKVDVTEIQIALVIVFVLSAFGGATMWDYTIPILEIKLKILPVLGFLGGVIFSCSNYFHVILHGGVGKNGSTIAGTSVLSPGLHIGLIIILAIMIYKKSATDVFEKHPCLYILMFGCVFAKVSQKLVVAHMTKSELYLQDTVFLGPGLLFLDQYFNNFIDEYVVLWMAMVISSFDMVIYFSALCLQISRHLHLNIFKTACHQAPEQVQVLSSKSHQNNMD
# UniProt Q14677, sequence (Q14677 whole entry, looked up): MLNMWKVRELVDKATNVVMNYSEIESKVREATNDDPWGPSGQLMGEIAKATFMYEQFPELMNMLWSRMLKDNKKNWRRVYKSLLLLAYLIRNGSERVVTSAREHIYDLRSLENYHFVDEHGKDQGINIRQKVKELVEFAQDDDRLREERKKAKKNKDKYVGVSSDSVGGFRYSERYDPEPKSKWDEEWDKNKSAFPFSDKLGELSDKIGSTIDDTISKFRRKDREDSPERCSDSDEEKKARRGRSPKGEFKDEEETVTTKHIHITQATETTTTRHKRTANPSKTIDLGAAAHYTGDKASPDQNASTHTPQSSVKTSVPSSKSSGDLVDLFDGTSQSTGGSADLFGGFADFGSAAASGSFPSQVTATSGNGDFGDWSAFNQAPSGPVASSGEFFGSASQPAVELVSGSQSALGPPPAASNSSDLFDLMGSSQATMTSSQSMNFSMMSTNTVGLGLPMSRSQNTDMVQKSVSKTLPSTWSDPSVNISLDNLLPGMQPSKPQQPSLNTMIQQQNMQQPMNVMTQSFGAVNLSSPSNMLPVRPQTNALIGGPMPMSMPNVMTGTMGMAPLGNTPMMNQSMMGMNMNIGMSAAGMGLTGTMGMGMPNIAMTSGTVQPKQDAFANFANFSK
# UniProt O95273, sequence (O95273 whole entry, looked up): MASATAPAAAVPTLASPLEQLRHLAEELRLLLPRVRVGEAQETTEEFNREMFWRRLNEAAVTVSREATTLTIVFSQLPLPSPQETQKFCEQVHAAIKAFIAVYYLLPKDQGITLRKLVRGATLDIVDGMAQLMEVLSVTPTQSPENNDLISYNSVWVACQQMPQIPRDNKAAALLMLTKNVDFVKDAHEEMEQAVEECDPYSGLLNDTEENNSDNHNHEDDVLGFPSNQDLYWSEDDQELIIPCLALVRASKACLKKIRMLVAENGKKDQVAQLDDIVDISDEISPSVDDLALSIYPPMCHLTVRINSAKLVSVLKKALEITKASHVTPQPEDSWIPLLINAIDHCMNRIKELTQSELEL
# UniProt Q15417, sequence (Q15417 whole entry, looked up): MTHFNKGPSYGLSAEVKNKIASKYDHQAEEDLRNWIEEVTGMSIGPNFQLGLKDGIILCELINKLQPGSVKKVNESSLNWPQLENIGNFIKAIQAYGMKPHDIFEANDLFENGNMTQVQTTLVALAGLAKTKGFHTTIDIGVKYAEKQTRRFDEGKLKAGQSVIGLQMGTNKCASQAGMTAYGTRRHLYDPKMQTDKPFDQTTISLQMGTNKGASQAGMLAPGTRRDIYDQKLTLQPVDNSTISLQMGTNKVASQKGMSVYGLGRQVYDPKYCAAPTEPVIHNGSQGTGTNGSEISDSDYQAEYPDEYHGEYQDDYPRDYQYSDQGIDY
# UniProt P33552, sequence (P33552 whole entry, looked up): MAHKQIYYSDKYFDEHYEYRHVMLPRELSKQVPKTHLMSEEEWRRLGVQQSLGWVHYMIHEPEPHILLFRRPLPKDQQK
row,Target,log2 fold change
1,CORO2A (UniProt Q92828),-0.088
2,CD84 (UniProt Q9UIB8),0.024
3,CDK19 (UniProt Q9BWU1),0.222
4,CCNDBP1 (UniProt O95273),-0.077
5,CLN3 (UniProt Q13286),-0.532 (active)
6,CCND3 (UniProt P30281),-0.303
7,CCNL1 (UniProt Q9UK58),-0.188
8,CRMP1 isoform 2 (UniProt Q14194),0.124
9,CLN5 (UniProt O75503),-0.62
10,CASP7 isoform 3 (UniProt P55210),0.035
11,CLASP2 (UniProt O75122),0.086
12,CNRIP1 (UniProt Q96F85),0.034
13,CNN3 (UniProt Q15417),-0.17
14,CLINT1 isoform 3 (UniProt Q14677),0.103
15,CASK (UniProt O14936),0.177
16,CPNE5 (UniProt Q9HCH3),-0.209
17,CRLS1 (UniProt Q9UJA2),0.036
18,CD68 (UniProt P34810),-0.535 (active)
19,CLCN5 isoform 2 (UniProt P51795),-0.29
20,CLN8 (UniProt Q9UBY8),0.017

# Compound: CC(C)C[C@@H](C=O)NC(=O)[C@H](CC(C)C)NC(=O)[C@H](CC(C)C)NC(=O)OCc1ccccc1
# Experiment: as above
# How it was run: as §1
row,Target,log2 fold change
1,CORO2A (UniProt Q92828),0.21
2,CDK19 (UniProt Q9BWU1),0.074
3,CCNDBP1 (UniProt O95273),-0.027
4,CCNT2 (UniProt O60583),0.116
5,CLN3 (UniProt Q13286),-0.043
6,CCND3 (UniProt P30281),0.341
7,CFAP58 (UniProt Q5T655),-0.035
8,CLASP2 (UniProt O75122),0.161
9,CNRIP1 (UniProt Q96F85),0.116
10,"CCDC187, A0A1W2PQX5",0.001
11,CRTC3 (UniProt Q6UUV7),0.042
12,CLINT1 isoform 3 (UniProt Q14677),0.04
13,CHPT1 (UniProt Q8WUD6),-0.002
14,CLCN5 isoform 2 (UniProt P51795),-0.004
15,CLN8 (UniProt Q9UBY8),0.139

# Compound: CC(C)N(C[C@H]1O[C@@H](n2cnc3c(N)ncnc32)[C@H](O)[C@@H]1O)[C@H]1C[C@@H](CCc2nc3cc(C(C)(C)C)ccc3[nH]2)C1 [pinometostat]
# Experiment: as above
# How it was run: as §1
row,Target,log2 fold change
1,CLINT1 (UniProt Q14677),0.058
2,CLN3 (UniProt Q13286),-0.113
3,CLN5 (UniProt O75503),-0.062
4,CLASP2 (UniProt O75122),0.057
5,CLINT1 isoform 3 (UniProt Q14677),0.047
6,CASK (UniProt O14936),0.081
7,CRLS1 (UniProt Q9UJA2),-0.071
8,CLCN5 isoform 2 (UniProt P51795),0.061

# Compound: CC1=C(C(CC(=O)N1)C2=CC=C(C=C2)C(F)(F)F)C(=O)NC3=C(C=C4C(=C3)C=NN4)F
# Experiment: as above
# How it was run: as §1
row,Target,log2 fold change
1,CORO2A (UniProt Q92828),0.008
2,CDK19 (UniProt Q9BWU1),-0.156
3,CCNDBP1 (UniProt O95273),0.166
4,CLINT1 (UniProt Q14677),0.099
5,CCNT2 (UniProt O60583),0.011
6,CNN1 (UniProt P51911),0.144
7,CLN3 (UniProt Q13286),0.054
8,CRMP1 isoform 2 (UniProt Q14194),0.196
9,CLN5 (UniProt O75503),-0.039
10,CASP7 isoform 3 (UniProt P55210),0.064
11,CKS2 (UniProt P33552),0.047
12,COMMD3-BMI1 (UniProt R4GMX3),0.028
13,CLASP2 (UniProt O75122),0.116
14,CNRIP1 (UniProt Q96F85),0.165
15,"CCDC187, A0A1W2PQX5",-0.11
16,CLPTM1L (UniProt G5E9Z2),0.106
17,CNN3 (UniProt Q15417),0.058
18,CLINT1 isoform 3 (UniProt Q14677),-0.002
19,CHPT1 (UniProt Q8WUD6),0.26
20,CRLS1 (UniProt Q9UJA2),-0.032
21,CLCN5 isoform 2 (UniProt P51795),0.021
22,CLN8 (UniProt Q9UBY8),0.043

# Compound: CC1=C(C2=C(C=C1)C(=O)C3=CC=CC=C3N2CCCN)C
# Experiment: as above
# How it was run: as §1
row,Target,log2 fold change
1,CORO2A (UniProt Q92828),0.01
2,CD84 (UniProt Q9UIB8),0.233
3,CDK19 (UniProt Q9BWU1),0.119
4,CCNDBP1 (UniProt O95273),-0.166
5,CLINT1 (UniProt Q14677),-0.114
6,CCNT2 (UniProt O60583),-0.062
7,CNN1 (UniProt P51911),0.145
8,CLN3 (UniProt Q13286),-0.147
9,CCND3 (UniProt P30281),-0.088
10,CRMP1 isoform 2 (UniProt Q14194),0.181
11,CLN5 (UniProt O75503),-0.028
12,CKS2 (UniProt P33552),-0.058
13,COMMD3-BMI1 (UniProt R4GMX3),-0.071
14,CLPTM1L (UniProt G5E9Z2),-0.201
15,CA1 (UniProt E5RIF9),-0.02
16,CNN3 (UniProt Q15417),0.012
17,CRTC3 (UniProt Q6UUV7),0
18,C5orf30 (UniProt Q96GV9),-0.284
19,CLINT1 isoform 3 (UniProt Q14677),0.022
20,CHPT1 (UniProt Q8WUD6),0.044
21,CPNE5 (UniProt Q9HCH3),-0.225
22,CRLS1 (UniProt Q9UJA2),-0.005
23,CLCN5 isoform 2 (UniProt P51795),0.009
24,CLN8 (UniProt Q9UBY8),0.138
